{"source": "paper PMC10726135", "about": "“HNF4α isoforms regulate the circadian balance between carbohydrate and lipid metabolism in the liver”", "note": "The full ranking holds about 18,000 sequences; the median of “log2 normalized intensity” is about 0.36, and the highest 2% start at about 7.3. Shown is part of a subset that was picked to be rich in the highest values."}
{"target": "T1, HNF4alpha8 (COS-7 nuclear extract) (Homo sapiens, UniProt P41235-5 1-452)", "T1 sequence": "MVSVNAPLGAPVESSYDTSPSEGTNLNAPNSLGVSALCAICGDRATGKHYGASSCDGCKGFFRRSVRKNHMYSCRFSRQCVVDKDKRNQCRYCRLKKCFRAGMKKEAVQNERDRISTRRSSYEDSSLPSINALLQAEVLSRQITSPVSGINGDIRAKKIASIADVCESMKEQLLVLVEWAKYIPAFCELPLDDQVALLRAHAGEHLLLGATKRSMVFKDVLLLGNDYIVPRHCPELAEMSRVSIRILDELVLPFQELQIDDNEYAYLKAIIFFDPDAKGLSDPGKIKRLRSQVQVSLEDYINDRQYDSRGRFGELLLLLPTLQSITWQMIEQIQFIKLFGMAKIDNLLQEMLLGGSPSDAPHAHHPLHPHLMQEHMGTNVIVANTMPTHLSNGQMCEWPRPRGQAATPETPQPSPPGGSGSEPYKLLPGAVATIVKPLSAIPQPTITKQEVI", "assay": "protein-binding microarray; COS-7 nuclear extract on double-stranded Agilent 4x180k PBM; binding buffer, salt, pH and temperature not given in the material; high values mean tight binding", "conditions": "chain copies: 2; label: 3' end of strand 1 on the slide; dsDNA, one strand shown", "summary_of_the_method": "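Using CaPO4, COS-7 cells were transiently transfected with a human HNF4α isoform expression vector, and their nuclear extracts were applied to a custom Agilent SurePrint G3 4x180k double-stranded oligonucleotide array (~60 nt; ~44,000 test sequences in quadruplicate). Bound HNF4α was imaged at 2-µm resolution with an Agilent G2565CA scanner. Agilent software supplied the background-corrected, normalized gProcessedSignal that serves as the binding signal.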", "units": {"binding signal": "log2 normalized intensity"}}
{"sequence": "TCAGTTTGGCTCTTATGTCCCTCCTGACCTGCCTAGGGAGATTAGAGTATCGGTCGA", "binding signal": 3.83}
{"sequence": "TCTGCTGTACATATTTGCCAAGTGATAAGGGCCTAGGGAGATTAGAGTATCGGTCGA", "binding signal": 1.01}
{"sequence": "AATGCGCAGAATTTCTTTTAATGTGTGCTTGCCTAGGGAGATTAGAGTATCGGTCGA", "binding signal": 0.136}
{"sequence": "CCTCTCAGGAATGTGGATGCTAAAAGTGAAGCCTAGGGAGATTAGAGTATCGGTCGA", "binding signal": -0.262}
{"sequence": "CCCCACCCCCACTGCCTGACCCCAAGTAATGCCTAGGGAGATTAGAGTATCGGTCGA", "binding signal": 7.09}
{"sequence": "AGATGGTCAAAGGTTGATGGTATGTTTCAGGCCTAGGGAGATTAGAGTATCGGTCGA", "binding signal": 3.86}
{"sequence": "AGGAGGCACTGATAAGCGTATTTCAACCTTGCCTAGGGAGATTAGAGTATCGGTCGA", "binding signal": 0.651}
{"sequence": "GACCTCTGCCCTTCCACCCACTTTATCTTCGCCTAGGGAGATTAGAGTATCGGTCGA", "binding signal": 3.59}
{"sequence": "AGGAGTGTCTTTCTCCTTGAACACAGTGTTGCCTAGGGAGATTAGAGTATCGGTCGA", "binding signal": 1.24}
{"sequence": "GCAGCTCTTTACAAAGCCCATGCTGGACCCGCCTAGGGAGATTAGAGTATCGGTCGA", "binding signal": 4.69}
{"sequence": "CTAGTGTACAGGTGACCTTTGGAATGAACCGCCTAGGGAGATTAGAGTATCGGTCGA", "binding signal": 7.75}
{"sequence": "TATCAGCTCTCCGTGGACTTTGCCCCCTACGCCTAGGGAGATTAGAGTATCGGTCGA", "binding signal": 11.3}
{"sequence": "GTCCCAGGGCAAAGGTCACCAGCTAAGCTGGCCTAGGGAGATTAGAGTATCGGTCGA", "binding signal": 6.21}
{"sequence": "CTGGGCCCTGCCTGACCTGCCCTTTGTCCCGCCTAGGGAGATTAGAGTATCGGTCGA", "binding signal": 6.91}
{"sequence": "GAGGGTGGGTTCAAAGGTCAGAAAAAGCTGGCCTAGGGAGATTAGAGTATCGGTCGA", "binding signal": 7.27}
{"sequence": "CTCCCAAATCTTCTTTAAGCTATGTGGTGGGCCTAGGGAGATTAGAGTATCGGTCGA", "binding signal": 0.933}
{"sequence": "ACTTTGGGGAAATGACCTTTGTCCAGCTGTGCCTAGGGAGATTAGAGTATCGGTCGA", "binding signal": 7.84}
{"sequence": "CTGGAAATGTTTGTAGGGACTTTGACCCCTGCCTAGGGAGATTAGAGTATCGGTCGA", "binding signal": 10.4}
{"sequence": "AAAGGGCAAAGGTCAGCTCATTCCCTAGGGGCCTAGGGAGATTAGAGTATCGGTCGA", "binding signal": 6.71}
{"sequence": "AGTGTAAGGACATTGCCCCCTATGTAAAGGGCCTAGGGAGATTAGAGTATCGGTCGA", "binding signal": 4.09}
{"sequence": "CTCCCCTCCTCCAGATGGGCTCATGTAACAGCCTAGGGAGATTAGAGTATCGGTCGA", "binding signal": 2.65}
{"sequence": "AGTTCAATTTCCAACAAATGAAACTAAAGGGCCTAGGGAGATTAGAGTATCGGTCGA", "binding signal": -0.972}
{"sequence": "GTCCACACATTCCTAGACCTTTGACCTTTAGCCTAGGGAGATTAGAGTATCGGTCGA", "binding signal": 8.88}
{"sequence": "CTATAGTTATCTCTGCTGATAGCATAAAGCGCCTAGGGAGATTAGAGTATCGGTCGA", "binding signal": 0.212}
{"sequence": "GTGAGTGGACTTTGGTCCTGGTCAGACTTGGCCTAGGGAGATTAGAGTATCGGTCGA", "binding signal": 6.78}
{"sequence": "AATGATGATGACTTTTGACCCCAGGGGAAAGCCTAGGGAGATTAGAGTATCGGTCGA", "binding signal": 6.38}
{"sequence": "TCACCTCGCTCCCCTCCTGTCAGTTTATTTGCCTAGGGAGATTAGAGTATCGGTCGA", "binding signal": 2.3}
{"sequence": "TTACTGGACTTGATCCATTCTACCCCTGTGGCCTAGGGAGATTAGAGTATCGGTCGA", "binding signal": 2.82}
{"sequence": "TCTAAGGCAAAACACCCCTTTCACTTCTTCGCCTAGGGAGATTAGAGTATCGGTCGA", "binding signal": 0.915}
{"sequence": "ACTTCTGAGTTTTATCAGCTTCCCTGAGATGCCTAGGGAGATTAGAGTATCGGTCGA", "binding signal": -0.495}
{"sequence": "TACCTGTGCAGATATTTAACCTTTGATCTGGCCTAGGGAGATTAGAGTATCGGTCGA", "binding signal": 8.15}
{"sequence": "CCTGCCTCTCCTCTGAGCTTCATCCTGACCGCCTAGGGAGATTAGAGTATCGGTCGA", "binding signal": 1.7}
{"sequence": "GAATTCTTGACTTTGGACTTTCAAAAGTTAGCCTAGGGAGATTAGAGTATCGGTCGA", "binding signal": 5.14}
{"sequence": "GAGTCTGTTGTCTAACATTTTTGACCTTCAGCCTAGGGAGATTAGAGTATCGGTCGA", "binding signal": 4.68}
{"sequence": "CTTAGAATCGAATTGTGAAACTCAGAATCAGCCTAGGGAGATTAGAGTATCGGTCGA", "binding signal": -0.796}
{"sequence": "TTGGACAGGGTGACGTCATTGGAAATCCGAGCCTAGGGAGATTAGAGTATCGGTCGA", "binding signal": 0.187}
{"sequence": "ACCTTTGACCTGGTACTATGACCTTTCACCGCCTAGGGAGATTAGAGTATCGGTCGA", "binding signal": 7.83}
{"sequence": "AGAGCGATCAAAGGTCACAGAGACCACAGGGCCTAGGGAGATTAGAGTATCGGTCGA", "binding signal": 5.89}
{"sequence": "CGCTCTGAGTGACCTTTCACCCGCGCCCAGGCCTAGGGAGATTAGAGTATCGGTCGA", "binding signal": 6.45}
{"sequence": "GCCACCCTCTGGCCACCAGTTATTCATGTCGCCTAGGGAGATTAGAGTATCGGTCGA", "binding signal": 0.887}
{"sequence": "ATAATTCAGTTTCATTGCACTTTGCCCTCTGCCTAGGGAGATTAGAGTATCGGTCGA", "binding signal": 9.39}
{"sequence": "GGGGCGATGCTTCCAAAGTCCACAGTCCCCGCCTAGGGAGATTAGAGTATCGGTCGA", "binding signal": 3.92}
{"sequence": "AATACTCTGAGTAAACACAGACTTTGGAATGCCTAGGGAGATTAGAGTATCGGTCGA", "binding signal": 4.55}
{"sequence": "CCCCACTTCCTGACTTGGCCTGAACCAGTTGCCTAGGGAGATTAGAGTATCGGTCGA", "binding signal": 0.602}
{"sequence": "GCTAGTAAGGAGCTGAGTCATAGTGGACTTGCCTAGGGAGATTAGAGTATCGGTCGA", "binding signal": 4.03}
